Assay results reported in PubChem BioAssay (NCATS).
Inconclusive results are not listed. Values without a mark were called inactive. Activity calls are given as the source filed them. The call rests on the fitted dose curve; in most records, active means well fitted inhibition curve with a large enough effect; inconclusive means small, poorly fitted or top-dose-only effect; inactive means flat fitted curve, though single readings scatter.

The compounds below were run on NIH3T3 (assay: Cytotoxic Profiling of Annotated Libraries Using Quantitative High-Throughput Screening (AID 1296008; on max response: on the % scale 0 is the no-effect control and ±100 the full control effect)). Conditions: Five cell lines viability, CellTiter-Glo ATP luminescence, 48-72 h; max response: stronger effect = lower value.
Method in brief: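 Cells exposed to compounds for 48 or 72 hr at 37 degrees Celsius. Viability read as ATP-coupled luminescence with CellTiter-Glo after 10 min at room temperature.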
Further: nearly all actives have a fitted effect of over 60% in size.

Structure (SMILES) | max response | outcome
C[C@@H](C1=C(CCN(C)C)Cc2ccccc21)c1ccccn1 | 1.99% | 
O=C1OC2(c3ccccc31)c1cc(I)c(O)c(I)c1Oc1c2cc(I)c(O)c1I | -20.5% | 
CCOCCn1c(C2CCN(CCc3ccc(C(C)(C)C(=O)O)cc3)CC2)nc2ccccc21 | -0.532% | 
O=C(Oc1ccccc1)c1cccc(C(=O)Oc2ccccc2)c1 | -5.12% | 
CCc1cc2cc(OC)c(OC)cc2c(Cc2ccccc2)n1 | -13.3% | 
CCOc1ncc(F)c(=O)[nH]1 | -1.34% | 
COCCOCC(OC)OC | 1.4% | 
O=C(O)c1ccc(OCCN2CCCCC2)cc1 | 1.34% | 
Oc1ccccc1 | 3.74% | 
O=C(OCCN1CCOCC1)c1cccnc1Nc1cccc(C(F)(F)F)c1 | -0.363% | 
O=C(O)c1ccccc1Nc1cc(Cl)ccc1C(=O)O | -15.4% | 
COc1ccc2cc(C=O)ccc2c1 | 2.35% | 
COc1ccc2c(c1)c(CC(=O)OC/C=C(\C)CC/C=C(\C)CCC=C(C)C)c(C)n2C(=O)c1ccc(Cl)cc1 | 4.12% | 
O=C(O)[C@@H](O)[C@H](O)[C@H](O)[C@@H](O)C(=O)O | -2.02% | 
CNC(=O)c1c(I)c(NC(C)=O)c(I)c(C(=O)O)c1I | 0.318% | 
NCC[C@H](O)C(=O)N[C@@H]1C[C@H](N)[C@@H](O[C@H]2O[C@H](CN)[C@@H](O)[C@H](O)[C@@H]2O)[C@H](O)[C@@H]1O[C@H]1O[C@H](CO)[C@@H](O)[C@H](N)[C@@H]1O | -2.83% | 
O=C1Cc2cc(Cl)ccc2N1 | 3.19% | 
CN(C)CCOC1=Cc2ccccc2Sc2ccc(Cl)cc21 | -0.0906% | 
CCCCC(CC)CNC(=O)CC(C)OC(=O)CCC(=O)O (stereo not given) | -1.58% | 
C[C@@H]1CCC[C@H](C)N1CCCC(O)(c1ccccc1)c1ccccn1 (stereo not given in full) | -1.21% | 

Structure (SMILES) | max response | outcome
O=C1CCCc2c(O)cccc21 | -15.1% | 
C=CCOc1cc(Cl)ccc1C(=O)NCCN(CC)CC | 1.31% | 
Cc1onc(-c2ccccc2)c1C(=O)Cl | 4.1% | 
CCCCCCOC(=O)NC(=N)c1ccc(NCc2nc3cc(C(=O)N(CCC(=O)OCC)c4ccccn4)ccc3n2C)cc1 | 1.24% | 
CCN1CCN(C(=O)N[C@@H](C(=O)N[C@@H]2C(=O)N3[C@@H]2SC(C)(C)[C@H]3C(=O)O)c2ccccc2)C(=O)C1=O | 2.03% | 
Nc1nc2ccccc2n1Cc1ccc(F)cc1 |  | inactive
Oc1ccc(CCNCCCCCCNCCc2ccccc2)cc1O | -5.45% | 
CCOC(=O)c1cc(=O)c2c(OCC(COc3cccc4oc(C(=O)OCC)cc(=O)c34)OC(=O)[C@@H](N)CCCCN)cccc2o1 |  | inactive
CC(C)C(=O)Nc1cccc(C(F)(F)F)c1 | 2.63% | 
C=C(C)C(=O)OCC(O)CO (stereo not given) | 4.75% | 
CCCCN(CCN(CCCC)C(=O)N1CCOCC1)C(=O)N1CCOCC1 | -9.41% | 
CC(Oc1c(Cl)cccc1Cl)C1=NCCN1 (stereo not given) | 3.55% | 
CC(=O)OC/C=C(C)/C=C/C=C(C)/C=C/C1=C(C)CCCC1(C)C | 1.83% | 
CC(C)(C)CC(=O)OCC(=O)[C@@]1(O)CC[C@H]2[C@@H]3CCC4=CC(=O)C=C[C@]4(C)[C@H]3[C@@H](O)C[C@@]21C | -9.28% | 
Cc1ccc(/C=N/n2c(-c3ccccc3)csc2=S)cc1 | -3.86% | 
CO[C@@H]1[C@@H](O[C@@H]2O[C@H](C)[C@@H](O[C@H]3C[C@@](C)(O)[C@@H](O)[C@H](C)O3)[C@H](N(C)C)[C@H]2O)[C@@H](CC=O)C[C@@H](C)[C@@H](O[C@@H]2CC[C@H](N(C)C)[C@@H](C)O2)/C=C/C=C/C[C@@H](C)OC(=O)C[C@H]1OC(C)=O | -2.54% | 
N#CSCC(=O)O |  | inactive
Cc1ccc(CCn2c3c(c4cc(Cl)ccc42)CN(C)CC3)cn1 | 0.803% | 
CO/N=C(/C(=O)N[C@@H]1C(=O)N2C(C(=O)OCOC(=O)C(C)(C)C)=C(C)CS[C@H]12)c1csc(N)n1 | 0.923% | 
CC(C)Cc1ccc(C(C)C(=O)OCc2ccccn2)cc1 (stereo not given) | -1.73% | 

What follows are compounds tested on HACAT (assay: qHTS assay to identify novel small-molecules to repurpose for Merkel cell carcinoma treatment (AID 1296009)). Conditions: MCC and control cell lines, CellTiter-Glo viability, 72 h; at 44.8 µM (top of the series) unless noted.
Method in brief: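 CellTiter-Glo luminescence after 72 hr compound exposure at 37 degree celsius gave cell viability. Libraries NPC and MIPE were run as 8- and 11-point dose responses; RLUs normalized to DMSO (negative) and no-cell (cytotoxicity) controls.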

Structure (SMILES) | outcome
C[C@@H](C1=C(CCN(C)C)Cc2ccccc21)c1ccccn1 | inactive
O=C1OC2(c3ccccc31)c1cc(I)c(O)c(I)c1Oc1c2cc(I)c(O)c1I | inactive
CCOCCn1c(C2CCN(CCc3ccc(C(C)(C)C(=O)O)cc3)CC2)nc2ccccc21 | inactive
O=C(Oc1ccccc1)c1cccc(C(=O)Oc2ccccc2)c1 | inactive [at 92 µM]
CCc1cc2cc(OC)c(OC)cc2c(Cc2ccccc2)n1 | inactive
CCOc1ncc(F)c(=O)[nH]1 | inactive
COCCOCC(OC)OC | inactive
O=C(O)c1ccc(OCCN2CCCCC2)cc1 | inactive
Oc1ccccc1 | inactive
O=C(OCCN1CCOCC1)c1cccnc1Nc1cccc(C(F)(F)F)c1 | inactive
O=C(O)c1ccccc1Nc1cc(Cl)ccc1C(=O)O | inactive [at 17.4 µM]
COc1ccc2cc(C=O)ccc2c1 | inactive
COc1ccc2c(c1)c(CC(=O)OC/C=C(\C)CC/C=C(\C)CCC=C(C)C)c(C)n2C(=O)c1ccc(Cl)cc1 | inactive
O=C(O)[C@@H](O)[C@H](O)[C@H](O)[C@@H](O)C(=O)O | inactive
CNC(=O)c1c(I)c(NC(C)=O)c(I)c(C(=O)O)c1I | inactive
NCC[C@H](O)C(=O)N[C@@H]1C[C@H](N)[C@@H](O[C@H]2O[C@H](CN)[C@@H](O)[C@H](O)[C@@H]2O)[C@H](O)[C@@H]1O[C@H]1O[C@H](CO)[C@@H](O)[C@H](N)[C@@H]1O | inactive [at 0.588 µM]
O=C1Cc2cc(Cl)ccc2N1 | inactive
CN(C)CCOC1=Cc2ccccc2Sc2ccc(Cl)cc21 | inactive
CCCCC(CC)CNC(=O)CC(C)OC(=O)CCC(=O)O (stereo not given) | inactive
C[C@@H]1CCC[C@H](C)N1CCCC(O)(c1ccccc1)c1ccccn1 (stereo not given in full) | inactive

Structure (SMILES) | outcome
O=C1CCCc2c(O)cccc21 | inactive
C=CCOc1cc(Cl)ccc1C(=O)NCCN(CC)CC | inactive
Cc1onc(-c2ccccc2)c1C(=O)Cl | inactive
CCCCCCOC(=O)NC(=N)c1ccc(NCc2nc3cc(C(=O)N(CCC(=O)OCC)c4ccccn4)ccc3n2C)cc1 | inactive
CCN1CCN(C(=O)N[C@@H](C(=O)N[C@@H]2C(=O)N3[C@@H]2SC(C)(C)[C@H]3C(=O)O)c2ccccc2)C(=O)C1=O | inactive
Nc1nc2ccccc2n1Cc1ccc(F)cc1 | inactive
Oc1ccc(CCNCCCCCCNCCc2ccccc2)cc1O | inactive
CCOC(=O)c1cc(=O)c2c(OCC(COc3cccc4oc(C(=O)OCC)cc(=O)c34)OC(=O)[C@@H](N)CCCCN)cccc2o1 | inactive
CC(C)C(=O)Nc1cccc(C(F)(F)F)c1 | inactive
C=C(C)C(=O)OCC(O)CO (stereo not given) | inactive
CCCCN(CCN(CCCC)C(=O)N1CCOCC1)C(=O)N1CCOCC1 | inactive
CC(Oc1c(Cl)cccc1Cl)C1=NCCN1 (stereo not given) | inactive
CC(=O)OC/C=C(C)/C=C/C=C(C)/C=C/C1=C(C)CCCC1(C)C | inactive
CC(C)(C)CC(=O)OCC(=O)[C@@]1(O)CC[C@H]2[C@@H]3CCC4=CC(=O)C=C[C@]4(C)[C@H]3[C@@H](O)C[C@@]21C | inactive
Cc1ccc(/C=N/n2c(-c3ccccc3)csc2=S)cc1 | inactive
CO[C@@H]1[C@@H](O[C@@H]2O[C@H](C)[C@@H](O[C@H]3C[C@@](C)(O)[C@@H](O)[C@H](C)O3)[C@H](N(C)C)[C@H]2O)[C@@H](CC=O)C[C@@H](C)[C@@H](O[C@@H]2CC[C@H](N(C)C)[C@@H](C)O2)/C=C/C=C/C[C@@H](C)OC(=O)C[C@H]1OC(C)=O | inactive
N#CSCC(=O)O | inactive
Cc1ccc(CCn2c3c(c4cc(Cl)ccc42)CN(C)CC3)cn1 | inactive
CO/N=C(/C(=O)N[C@@H]1C(=O)N2C(C(=O)OCOC(=O)C(C)(C)C)=C(C)CS[C@H]12)c1csc(N)n1 | inactive
CC(C)Cc1ccc(C(C)C(=O)OCc2ccccn2)cc1 (stereo not given) | inactive
